Consider 86 sequences from the supplement of paper PMC3334620.

Whole data set: some 33,000 sequences, median “E-score (-0.5 to 0.5)” near -0.032, cut for the highest 2% near 0.36. Shown is part of a subset that was picked to be rich in the highest values.

This experiment addresses T1, Sko1 (UniProt Q02100).
T1 sequence: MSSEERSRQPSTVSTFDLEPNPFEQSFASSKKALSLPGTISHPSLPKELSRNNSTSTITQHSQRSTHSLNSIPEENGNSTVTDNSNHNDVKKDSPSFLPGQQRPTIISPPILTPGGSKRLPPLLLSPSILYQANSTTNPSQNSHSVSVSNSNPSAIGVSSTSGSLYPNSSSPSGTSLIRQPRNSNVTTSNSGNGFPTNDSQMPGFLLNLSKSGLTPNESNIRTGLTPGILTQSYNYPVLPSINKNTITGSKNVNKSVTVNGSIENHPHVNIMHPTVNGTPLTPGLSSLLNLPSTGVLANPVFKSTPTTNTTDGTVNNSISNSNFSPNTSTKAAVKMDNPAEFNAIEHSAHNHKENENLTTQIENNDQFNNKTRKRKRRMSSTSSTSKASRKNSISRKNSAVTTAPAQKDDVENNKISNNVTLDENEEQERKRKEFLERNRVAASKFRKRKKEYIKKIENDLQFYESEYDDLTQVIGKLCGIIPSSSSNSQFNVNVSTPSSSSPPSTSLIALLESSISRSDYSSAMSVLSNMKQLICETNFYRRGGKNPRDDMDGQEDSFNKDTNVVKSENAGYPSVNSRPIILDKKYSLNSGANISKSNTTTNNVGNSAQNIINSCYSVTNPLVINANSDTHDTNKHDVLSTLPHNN
Put plainly: PBM E-score (8-mer binding enrichment) (E-score (-0.5 to 0.5)); higher = stronger / more preferred TF binding. To be noted: protein concentration: 200 nM; construct: GST-full length. On the procedure:
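Universal 'all 10-mer' protein binding microarrays (Agilent AMADID 015681) probed with GST-tagged S. cerevisiae TFs (full-length or DBD) made by in vitro transcription/translation (PURExpress), about 100-200 nM. Bound TF was detected with fluorescent anti-GST. Each ungapped 8-mer (which stands for itself and its reverse complement) is scored by the PBM enrichment score (E-score), a modified Wilcoxon-Mann-Whitney statistic from -0.5 to +0.5, computed with the Universal PBM Analysis Suite. Scale: above 0.35 generally sequence-specific binding.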
Turning to ATACGCGC, the “PBM E-score” value is 0.188. Consider CCTACGGC, for which the “PBM E-score” value worked out at -0.34. For ACGTCCTC the value was 0.206. Regarding GCGGCATA, the “PBM E-score” value is 0.0318. For the sequence TAATTCGA, the “PBM E-score” value is 0.198.

Consider ACGACGGG, for which the “PBM E-score” value is 0.0518. Consider GATGACCC, for which the “PBM E-score” value worked out at -0.0957. On to CCGCAACA, for which the “PBM E-score” value worked out at 0.165. For ACACACGG, the “PBM E-score” value came out at -0.0648. For GTACGGCA the value was 0.0279; for CCTCACGC, 0.0875; for CGTATGAC, 0.445. The same measure for ATGATGTG: 0.379. The same measure for AACGCAAA: 0.175; for AATGCCCT: -0.205. AGTATGAG: the “PBM E-score” value turned out to be 0.129.

CAATTACA: the “PBM E-score” value is 0.167. As to AGCGAAGC, the “PBM E-score” value was -0.0755. With AGCGCGAT, the “PBM E-score” value stood at -0.0488. As for CGTCAGAA, the “PBM E-score” value is 0.37. The same measure for GGTGATGA: 0.18; for CTAACGAA: 0.0318; for AACTCGAG: -0.00786. CACGTAAA: the “PBM E-score” value came out at 0.437. For the sequence CTTGACGC, the “PBM E-score” value is 0.262. ATGTCAAT: the “PBM E-score” value is 0.226. The same measure for AACGCAAT: 0.38; for AGCTCAAC: -0.147. For CACGTCGA the value was 0.278; for AAGTGTAT, 0.0856. For AAGTATAT the value was 0.118; for CCGTATCC, -0.133.

For ACAACGCC, the “PBM E-score” value is 0.0338. In the case of TCGTATAA, the “PBM E-score” value amounted to 0.221. For ATGTCAGC the value was 0.129; for GGTATTTA, 0.0513; for ATCACGTG, 0.411. For CTTACGGC the value was -0.277; for AATTACAG, 0.113.

As to ATGATGTC, the “PBM E-score” value worked out at 0.446. On to ACTGCGTC, for which the “PBM E-score” value stood at 0.284. ACTTCGAT: the “PBM E-score” value was 0.0534. CGTGCAAG: the “PBM E-score” value is 0.0462. The same measure for ACGGACTA: 0.0518. As for AGTATACG, the “PBM E-score” value turned out to be 0.267. For CATCCTGA the value was 0.0812; for AGGTGTTC, -0.0318; for CTGATCGC, -0.0786.

As to AGGTGTAT, the “PBM E-score” value was 0.075. For AACACGTA the value was 0.459.

As for GGTCATAC, the “PBM E-score” value was 0.021.

As to GCCACGCA, the “PBM E-score” value was 0.0845.

Take TGATGTAA: the “PBM E-score” value was 0.434.

For the sequence ATACGTAC, the “PBM E-score” value came to 0.473. For ATGCGTAG the value was 0.3. For CCGTACGA the value was 0.0901. The same measure for ACGTACGA: 0.414; for AGCTGTGG: -0.296; for CTAATCTA: 0.0405. AGTCACTC: the “PBM E-score” value was -0.0377. For AAAGTCTT the value was 0.0148. With ACCGTAGT, the “PBM E-score” value is -0.122. The same measure for AGTCGCGG: -0.312; for ATCATACG: 0.365; for TGGCGGAA: -0.102.

Consider AGGAGCCA, for which the “PBM E-score” value is -0.258.

For CGTGAGAA, the “PBM E-score” value came out at 0.117.

In the case of ACAAACCG, the “PBM E-score” value is -0.0685. For AGCCGGAG the value was 0.0107; for AATACGCG, 0.287. For the sequence CGAATGAC, the “PBM E-score” value is 0.351.

For the sequence ATACGTCC, the “PBM E-score” value worked out at 0.369. For GTACCTGA the value was 0.16.

With GTGACGCA, the “PBM E-score” value was 0.457. CTACATCC: the “PBM E-score” value was -0.0667.

GTGAATGA: the “PBM E-score” value worked out at 0.231. For AGCGTACG the value was 0.214; for GGGGTAGA, -0.0788.

For the sequence GCGCGTTA, the “PBM E-score” value is 0.0431. The same measure for GATGCGTA: 0.272; for GGACCGCC: -0.415; for GCTATGAC: 0.364. Take CTCGTCTC: the “PBM E-score” value was -0.19. For CCACGTAG the value was 0.377; for AGTACGTA, 0.474; for ATTACAAA, 0.234.
